CHT block = inhibitors of human choline transporter CHT | CHT-expressing cells, membrane potential dye, choline response; active compounds read low | AID 488975 | 0.86% of 310,000 active | B-score at 10 µM;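 active = B-score over 3 SD under the library average, and starting fluorescence ratio not unusually high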;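 also: choline stimulus applied at its EC90 after an EC20 pre-addition; B-score computed on integrated fluorescence ratio after choline addition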
Target sequence (Q9GZV3 whole entry, looked up): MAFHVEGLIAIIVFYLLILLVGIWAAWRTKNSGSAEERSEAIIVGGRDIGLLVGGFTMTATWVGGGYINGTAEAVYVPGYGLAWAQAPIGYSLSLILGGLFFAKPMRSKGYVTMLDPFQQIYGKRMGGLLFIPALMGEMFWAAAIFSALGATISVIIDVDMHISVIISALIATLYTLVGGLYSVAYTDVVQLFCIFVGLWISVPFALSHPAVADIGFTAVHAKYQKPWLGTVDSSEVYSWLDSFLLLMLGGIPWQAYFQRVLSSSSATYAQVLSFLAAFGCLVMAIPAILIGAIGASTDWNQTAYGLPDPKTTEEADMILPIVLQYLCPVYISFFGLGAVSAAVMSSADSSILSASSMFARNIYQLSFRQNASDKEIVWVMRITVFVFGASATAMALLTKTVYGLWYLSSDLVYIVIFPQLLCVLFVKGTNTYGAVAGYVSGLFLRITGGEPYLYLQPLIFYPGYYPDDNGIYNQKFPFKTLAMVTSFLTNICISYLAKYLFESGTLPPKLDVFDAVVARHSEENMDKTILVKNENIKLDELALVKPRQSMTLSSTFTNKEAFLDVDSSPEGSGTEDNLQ
CHT allo act = human CHT allosteric activation; AID 488977; 0.49% of 310,000 active; CHT-expressing cells, membrane potential dye, choline EC20; active compounds read high; LV-AA mutant CHT in HEK293 cells; B-score at 10 µM;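 active = initial fluorescence not abnormally high and integrated response B-score, plate-corrected, over 3 SD above library mean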
H9c2 TAG inh = inhibitors of triacylglycerol accumulation | H9c2 cells, Nile Red lipid (TAG) fluorescence; cells loaded with 200 µM oleic acid | inhibition, % at 12.5 µM | 0.66% of 230,000 active;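 active = pattern-corrected inhibition of lipid staining of at least 50% with the nuclear-stain viability signal not falling by more than 50%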
Kir21 inh = Kir2.1 (mouse) channel inhibition; P35561; HEK293-Kir2.1, FluxOR thallium flux fluorescence; active compounds read low; B-score at 10 µM; 0.85% of 310,000 active; AID 1672;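 active = fluorescence ratio B-score at or below minus 3 SD of library scores, with starting-brightness B-score within 2 SD, cut at about -4.2 in these data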;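 also: channel flux triggered by added potassium and thallium sulfate stimulus; B-score of peak minus minimum fluorescence over baseline after thallium stimulus; more negative B-score means stronger Kir2.1 block with less thallium influx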
H9c2 TAG conf = confirmation of triacylglycerol accumulation inhibitors; shares compounds with H9c2 TAG inh; H9c2 lipid accumulation, Nile Red fluorescence; cells loaded with 200 µM oleic acid; inhibition, % at 12.5 µM; 71% of 990 active; AID 651629;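 active = mean inhibition across replicates of 40% or more; inactive = mean inhibition below 40%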
Each line names hits and unclear results; the compound was inactive in the other large screens (follow-up assays come after a bar, where shown). The list is not random: actives were taken first. Their share in the collection is about 2%.

Cc1ccccc1NC(=O)c1cc2ccccn2n1	none
Cc1ccccc1CC(=O)N1CCCc2ccccc21	none (no result: H9c2 TAG inh)
Cc1ccc(Cn2cc(/C=N/NC(=O)Cc3nnc(NC(=O)c4ccc(C)cc4)s3)c3ccccc32)cc1	H9c2 TAG inh 52.4 | H9c2 TAG conf 128.3
CSc1nc(NCCN(C)C)c2sc3nc(-c4ccco4)c4c(c3c2n1)CCC4	H9c2 TAG inh 51.0 (no result: CHT block, CHT allo act, Kir21 inh) | H9c2 TAG conf inactive
CCCSc1ccc2nc(NC(=O)OC)[nH]c2c1	H9c2 TAG inh 58.0 | H9c2 TAG conf 59.8
COc1ccc(CNC(=O)CNC(C)c2ccc(F)cc2)cc1 (configuration not stated)	none (no result: H9c2 TAG inh)
c1ccc2c(c1)NC(c1ccncc1)n1c-2nc2ccccc21 (configuration not stated)	H9c2 TAG inh 52.6 | H9c2 TAG conf inactive
O=[N+]([O-])c1cc(S(=O)(=O)Nc2cccc(Cl)c2)ccc1N/N=C/c1ccc(N2CCOCC2)cc1	H9c2 TAG inh 80.0 | H9c2 TAG conf 79.1
CN(C)c1ncnc2c1ncn2C1OC(CO)C(O)C1O (configuration not stated)	H9c2 TAG inh 75.3 | H9c2 TAG conf 46.5
COc1ccccc1-n1c(-c2ccccc2)c[nH]c1=S	none (no result: CHT block, CHT allo act)
CCOc1ccc(N(CC(=O)N/N=C/c2ccccn2)S(=O)(=O)c2ccc(Cl)cc2)cc1	none
CCCC(C)C(=O)Nc1ccc(S(=O)(=O)Nc2nccc(C)n2)cc1 (configuration not stated)	none (no result: H9c2 TAG inh)
CCCCCCCCn1c(N2CCN(c3cccc(Cl)c3)CC2)nc2c1c(=O)[nH]c(=O)n2C	H9c2 TAG inh 65.3 | H9c2 TAG conf 65.6
Cc1ccccc1OCC(=O)N/N=C1\SCC(=O)N1Cc1ccccc1	none (no result: H9c2 TAG inh)
Cc1ccc(CN(C)C(=O)CN2C(=O)NC3(CCCc4ccccc43)C2=O)c(C)c1 (configuration not stated)	H9c2 TAG inh 50.7 (no result: CHT block, CHT allo act, Kir21 inh) | H9c2 TAG conf 40.4
COc1ccc(NC(=O)Cn2cccc2)cc1Cl	none (no result: H9c2 TAG inh)
Cn1ncc(N2CCN(C(=O)c3ccc(Cl)cc3)CC2)c(Cl)c1=O	none
c1ccc(N=NC2=NN(c3ccccc3)CS2)cc1	H9c2 TAG inh 95.6 (no result: CHT block, CHT allo act, Kir21 inh) | H9c2 TAG conf 112.8
COCCNC(=O)C1(C)Cc2c(-c3cccc(C(F)(F)F)c3)ccnc2O1 (configuration not stated)	none (no result: CHT block, CHT allo act, Kir21 inh)
CCN(CC)c1ccc(/C=N/Nc2nc(C)cc(C)n2)cc1	H9c2 TAG inh 51.5 | H9c2 TAG conf inactive
Cc1cc(C)c(S(=O)(=O)N2CCN=C2c2ccccc2)c(C)c1	none (no result: H9c2 TAG inh)
OCCCCCNc1ncnc2ccccc12	none
COc1ccccc1NC(=O)N1CCC(c2nc3cc(C)c(C)cc3[nH]2)CC1	H9c2 TAG inh 50.9 | H9c2 TAG conf 45.4
CCCCCCn1c(N2CCN(c3cccc(Cl)c3)CC2)nc2c1c(=O)[nH]c(=O)n2C	none
COc1cc(C(=O)Nc2nc3ccc(C)cc3s2)ccc1OCc1c(C)noc1C	H9c2 TAG inh 50.5 | H9c2 TAG conf inactive
CCOC(=O)Cc1ccc(Nc2nc3cc(-c4sccc4C)sc3c(=O)n2C)cc1	H9c2 TAG inh 50.9 (no result: CHT block, CHT allo act, Kir21 inh) | H9c2 TAG conf 70.7
Cc1ccc(NC(=O)c2ccc(Cl)c(S(=O)(=O)N3CCc4ccccc43)c2)nc1	none (no result: CHT block, CHT allo act, Kir21 inh)
O=C(c1ccc2c(c1)N(Cc1cccc(Cl)c1)C(=O)c1ccccc1S2(=O)=O)N1CCN(c2ccccn2)CC1	none
COc1ccc(Nc2nc3cc(-c4sccc4C)sc3c(=O)n2C)cc1OC	H9c2 TAG inh 57.3 (no result: CHT block, CHT allo act, Kir21 inh) | H9c2 TAG conf 71.0
Cc1cccc(N2CCN(C(=O)c3c(-c4ccccc4Cl)noc3C)CC2)c1C	H9c2 TAG inh 71.5 | H9c2 TAG conf 65.5
Cc1cc(=O)oc2cc(NC(=O)c3cccc(Br)c3)ccc12	H9c2 TAG inh 68.9 | H9c2 TAG conf 52.4
Cc1ccc(NC(=O)c2cc3ccccc3o2)cc1S(=O)(=O)N(C)C	H9c2 TAG inh 70.4 (no result: CHT block, CHT allo act, Kir21 inh) | H9c2 TAG conf inactive
Cc1nc(NCCOc2ccccc2)sc1C(=O)Nc1ccccc1	none
CCCCNC(=O)C(=O)Nc1ccc2c(c1)N(S(=O)(=O)c1cccs1)CCC2	H9c2 TAG inh 60.3 (no result: CHT block, CHT allo act, Kir21 inh) | H9c2 TAG conf 54.0
CC/C(=C/c1sc2ccc(C)cc2[n+]1CCO)SC	none
CCC(C)(C)NC(=O)C(c1ccncc1)N(C(=O)c1sc(C)nc1C)c1ccc(C)cc1 (configuration not stated)	none
CCOc1ccc(Cc2nnc(SCC(=O)Nc3ccccc3)n(N)c2=O)cc1	H9c2 TAG inh 50.3 | H9c2 TAG conf 68.2
Cc1ccc(S(=O)(=O)CCC(=O)N2CCc3ccccc32)cc1	none
